Results on 24 compounds are retold here after PubChem BioAssay (NCATS).

Where “and” joins values, the source holds several entries; their conditions need not be identical. Identical values can stand only once. Records with an inconclusive call do not appear. Values without a mark were called inactive. Calls of active or inactive are those of the source. Calls come from the whole dose curve; as a rule, active = well fitted curve in the direction sought with a large enough effect; inconclusive = small, poorly fitted or top-dose-only effect, or another doubt; inactive = no such curve, though single readings can be large; an effect the other way counts as inactive or inconclusive.

The nature of test [1]: Viability qHTS for spleen associated tyrosine kinase inhibitor (SYKi) naive MV4-11 cells (AID 1963823). Note: nearly all actives have a fitted effect of over 40% in size. A digest of the protocol: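 CellTiter-Glo luminescence, 10 min room-temperature incubation, gave viability. Cells: naive MV4-11 (500/well), treated 72 hr at 37 C, 5% CO2.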
Test [2] in a line: Viability qHTS for spleen associated tyrosine kinase inhibitor (SYKi) drug resistant MV4-11 cells (AID 1963824). Note: nearly all actives have a fitted effect of over 35% in size. The essentials: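 SYK inhibitor-resistant MV4-11 AML cells, 500 per well, added to predispensed compounds and incubated 72 hr at 37 C, 5% CO2. Viability measured by CellTiter-Glo luminescence after 10 min at room temperature.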
(Quantitative high-throughput screening tests each substance at several concentrations.)

The nature of test [3]: Cellular viability qHTS for adrenocortical cancer (ACC) cell line SW-13 (AID 1963989).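 For activity (max response): cells grown in serum-free medium with ITS supplement; % is set by controls: 0 for no effect and ±100 for the full control effect.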 Note: nearly all actives have a fitted effect of over 65% in size. The conditions noted are these: SW-13 ACC cells viability, CellTiter-Glo, 48 h; activity (max response): stronger effect = lower value. A digest of the protocol:
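IC50 and maximal-response values come from four-parameter logistic fits of titration data. SW-13 cells in serum-free medium received compounds (up to 46 uM final) for 48 h before CellTiter-Glo luminescence.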

Test [4] can be described thus: Cellular viability qHTS for adrenocortical cancer (ACC) cell line NCI-H295R (AID 1963990). Note: nearly all actives have a fitted effect of over 60% in size. The essentials: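 Adrenocortical carcinoma cells, suspended at 300 000 cells/mL in serum-free DMEM plus ITS, rested overnight before pin transfer of compound. After two days' incubation, ATP-dependent luminescence was recorded and curve-fitted.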
Potency is the fitted concentration of half-maximal effect.

Take `CC(C)Cc1ccc([C@@H](C)C(=O)NS(C)(=O)=O)cc1`: the Potency entry in test [1], in test [2] and in test [4] was “inactive” each time. In addition, the activity (max response) in test [3] was 5.6%.

`CCCCc1nc2cc(/C=C/C(=O)NO)ccc2n1CCN(CC)CC`: the Potency in test [1] was 411 nM (active) and 525 nM (active); in test [2] it was 291 nM (active) and 468 nM (active); in test [3], 2 µM (active); in test [4], 0.708 µM (active).

Take `COc1cc(OC)c(/C=C/S(=O)(=O)Cc2ccc(OC)c(NCC(=O)O)c2)c(OC)c1`: the Potency in test [1] is 92 nM (active) and 105 nM (active); in test [2] it was 51.7 nM (active) and 118 nM (active); in test [3] it was 0.02 µM (active); in test [4], 0.0224 µM (active).

Take `CC1(C)S[C@H]2[C@H](NC(=O)[C@@H](N)c3ccc(O)cc3)C(=O)N2[C@H]1C(=O)O`: the Potency entry in test [1], in test [2] and in test [4] was “inactive” in each case. Also, in test [3], the activity (max response) was 7.49%.

`CCC1C(=O)OCC1Cc1cncn1C` (stereo unspecified): the Potency entry in test [1], in test [2] and in test [4] was “inactive” each time. In test [3], the activity (max response) was 6.41%.

As to `CCN(CC)CCNc1ccc(C)c2sc3ccccc3c(=O)c12`, the Potency in test [1] was 5.25 µM (active); in test [2], 7.42 µM (active); in test [3], 25.1 µM (active); in test [4] it was 15.8 µM (active).

As to `Cc1ccccc1N=Nc1ccc(N=Nc2c(O)ccc3ccccc23)c(C)c1`, the Potency entry in test [1], in test [2] and in test [4] was “inactive” in each case. The activity (max response) in test [3] was 15.2%.

As for `c1ccc2sc(SN3CCOCC3)nc2c1`, the Potency result in test [1], in test [2] and in test [4] was “inactive” throughout. In addition, the activity (max response) in test [3] is 3.28%.

Consider `NC(=O)/C(=C/n1cnc(-c2cc(C(F)(F)F)cc(C(F)(F)F)c2)n1)c1cncnc1`, for which the Potency in test [1] was 0.132 µM (active); in test [2], 0.235 µM (active); in test [3], 3.98 µM (active); in test [4], 3.16 µM (active).

On to `C/C=C/C[C@@H](C)C(=O)[C@H]1C(=O)N[C@@H](C(C)C)C(=O)N(C)CC(=O)N(C)[C@@H](CC(C)C)C(=O)N[C@@H](C(C)C)C(=O)N(C)[C@@H](CC(C)C)C(=O)N[C@@H](C)C(=O)N[C@H](C)C(=O)N(C)[C@@H](CC(C)C)C(=O)N(C)[C@@H](CC(C)C)C(=O)N(C)[C@@H](C(C)C)C(=O)N1C`, for which the Potency was 6.45 µM (active) in test [1] and 4.07 µM (active) in test [2]. Also, the activity (max response) in test [3] was 4.11%. The Potency result in test [4] was “inactive”.

Turning to `NC1=N[C@@]2(c3cc(NC(=O)c4ccc(F)cn4)ccc3F)COC[C@H]2CS1`, the Potency result in test [1] and in test [4] was “inactive” in each case. In test [2], the Potency was 14.8 µM (active). Also, the activity (max response) in test [3] was -8.2%.

Take `COC(=O)/C=C/C(=O)OC`: the Potency entry in test [1], in test [2] and in test [4] was “inactive” throughout. In addition, the activity (max response) in test [3] was -9.41%.

With `CN(C)C[C@@H]1CCn2cc(c3ccccc32)C2=C(C(=O)NC2=O)c2cn(c3ccccc23)CCO1`, the Potency in test [1] was 0.186 µM (active); in test [2], 0.417 µM (active); in test [3], 28.2 µM (active); in test [4], 31.6 µM (active).

In the case of `CCOCCn1c(N2CCCN(C)CC2)nc2ccccc21`, the Potency entry in test [1], in test [2] and in test [4] was “inactive” each time. Further, the activity (max response) in test [3] was -8.77%.

As for `C[C@@]1(c2ncncc2F)NC(=O)c2cc(-c3cn[nH]c3)ccc21`, the Potency in test [1] was 16.6 µM (active); in test [2], 20.9 µM (active). For the same compound, the activity (max response) in test [3] is -10.1%. Besides, in test [4], the Potency entry was “inactive”.

As for `Nc1ccc(F)cc1NC(=O)c1ccc(CNC(=O)/C=C/c2cccnc2)cc1`, the Potency in test [1] is 1.66 µM (active); in test [2], 0.833 µM (active); in test [3], 11.2 µM (active); in test [4], 3.55 µM (active).

`CC[C@]12CCCN3CCc4c(n(c5ccccc45)[C@@](O)(C(=O)OC)C1)[C@@H]32`: the Potency entry in test [1], in test [2] and in test [4] was “inactive” in each case. For the same compound, in test [3], the activity (max response) was 1.04%.

In the case of `Cn1cc(-c2cc(Oc3cc(F)c(NC(=O)C4(C(=O)Nc5ccccc5)CC4)cc3F)ccn2)cn1`, the Potency in test [1] was 0.103 µM (active); in test [2], 0.461 µM (active); in test [3], 25.1 µM (active); in test [4], 28.2 µM (active).

As for `CCOC(=O)c1cc(=O)c2c(OCC(COc3cccc4oc(C(=O)OCC)cc(=O)c34)OC(=O)[C@@H](N)CCCCN)cccc2o1`, the Potency result in test [1], in test [2] and in test [4] was “inactive” in each case. Moreover, the activity (max response) in test [3] was 4.59%.

As for `CC(=O)O/N=C1\C(=O)N(Cc2cc(Cl)ccc2Cl)c2ccc(Cl)cc21`, the values for the Potency in test [1], in test [2] and in test [4] were 5.9 µM (active), 8.33 µM (active) and 0.562 µM (active), respectively. Further, the activity (max response) in test [3] is -2.12%.

For `Nc1ccc(C(=O)OCC(O)CO)cc1` (stereo unspecified), the Potency result in test [1], in test [2] and in test [4] was “inactive” each time. Moreover, the activity (max response) in test [3] is 13.4%.

Consider `O=C1c2ccccc2C(=O)C1c1ccc(Br)cc1`, for which the Potency result in test [1], in test [2] and in test [4] was “inactive” each time. For the same compound, in test [3], the activity (max response) was 7.53%.

For the compound `C/C=C(/C)C(=O)O[C@H]1C(C)=CC23C(=O)C(C=C(CO)[C@@H](O)[C@]12O)[C@H]1[C@@H](C[C@H]3C)C1(C)C` (stereo partly specified), the Potency is 0.0166 µM (active) in test [1] and 0.0083 µM (active) in test [2]. For the same compound, in test [3], the activity (max response) was -8.96%. Moreover, the Potency result in test [4] is “inactive”.

Turning to `CO[C@@]1(NC(=O)C(C(=O)O)c2ccc(O)cc2)C(=O)N2C(C(=O)O)=C(CSc3nnnn3C)CO[C@@H]21` (stereo partly specified), the Potency result in test [1], in test [2] and in test [4] was “inactive” throughout. In addition, in test [3], the activity (max response) was 13.4%.
